Laboratory results taken from PubChem BioAssay (NCATS).
Inconclusive results are not listed. Activity calls are given as the source filed them. Calls follow the shape of the dose curve; as a rule, active = well fitted curve in the direction sought with a large enough effect; inconclusive = small, poorly fitted or top-dose-only effect, or another doubt; inactive = no such curve, though single readings can be large; an effect the other way counts as inactive or inconclusive.

Target: Luciferin 4-monooxygenase (Photinus pyralis) (UniProt P08659)
Assay: Primary firefly luciferase (FLuc) qHTS assay for identification of artifact compounds. (AID 1845220); also: nearly all actives have a fitted effect of over 60% in size;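 as to activity change, negative = inhibition: plate controls were DMSO vehicle for no effect and no enzyme for full effect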
Settings: purified firefly luciferase, luminescence, 5 min; series mostly up to 54.1 µM; activity change, negative = inhibition: at the top concentration
How it was run: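 qHTS, 15 min compound preincubation with substrate (10 uM luciferin, 10 uM ATP) at RT, then 10 nM FLuc; 5 min; luminescence; % inhibition vs no-enzyme/DMSO controls, 4-parameter Hill fit.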

SMILES | activity change, negative = inhibition | outcome
CCC(C)/C=C(C)/C=C/C1=CC2=C(Cl)C(=O)C(C)(OC(C)=O)C(=O)C2=CN1C(CC(=O)O)C(=O)O (stereo not given) | -11.9% [at 25.7 µM] (inactive) | 
CC1=CCC[C@@H]2[C@](CCc3ccoc3)(C(=O)O)[C@H](C)CC[C@@]12C | 2.38% (inactive) | 
C=C1C(O)C(O)C2(CC3C(C)=CCC4C(C)(C(=O)O)CCCC34C)OC2C1O (stereo not given) | -2.78% (inactive) | 
CCC(C)C(=O)OC[C@H]1O[C@H](O[C@H]2O[C@H](CO)[C@@H](O)[C@H](O)[C@H]2O)[C@H](O)[C@@H](O)[C@@H]1O (stereo not given in full) | 2.89% [at 25.7 µM] (inactive) | 
C=CCC1=C[C@]2(OC)[C@H](C)[C@@H](c3ccc(OC)c(OC)c3)O[C@]2(OC)CC1=O |  | inactive

Tested on: not listed separately
Assay: Primary fluorescence-based thiol-reactive (MSTI) qHTS assay for identification of artifact compounds. (AID 1845221);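 also: thiol-reactive compounds lower the probe fluorescence signal; nearly all actives have a fitted effect of over 65% in size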
Settings: MSTI thiol-reactivity probe, 1 h; series mostly up to 53.8 µM; activity change, negative = thiol reactive: at the top concentration
How it was run: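 One-hour, room-temperature, dark incubation of compound with 4 uM MSTI in PBS (pH 7.4, 2% DMSO) precedes a fluorescence read at 525 nm excitation, 598 nm emission; Hill-equation fitting yields concentration-response values.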

SMILES | activity change, negative = thiol reactive
COCCN1CCC(C(=O)NO)(S(=O)(=O)c2ccc(Oc3ccc(OC(F)(F)F)cc3)cc2)CC1 | 36.2% (inactive)
Cc1onc(-c2c(Cl)cccc2Cl)c1CC(=O)NCc1ccc(OCC(F)(F)F)nc1 | 109% (inactive)
CC1(C)CC[C@]2(C(=O)O[C@@H]3O[C@H](CO)[C@@H](O)[C@H](O)[C@H]3O)CC[C@]3(C)C(=CCC4[C@@]5(C)CC[C@H](O[C@@H]6O[C@H](C(=O)O)[C@@H](O[C@@H]7O[C@H](CO)[C@@H](O)[C@H](O)[C@H]7O)[C@H](O)[C@H]6O)C(C)(C)C5CC[C@]43C)C2C1 (stereo not given in full) | 348% [at 11.5 µM] (inactive)
CN[C@H](CNC(=O)N1CCC[C@@H]([C@@H](OCCNC(=O)OC)c2cccc(Cl)c2)C1)C[C@H]1CCCOC1 | 21.2% (inactive)
COC(=O)C1=CO[C@@H](O[C@@H]2O[C@H](CO[C@@H]3O[C@H](CO)[C@@H](O)[C@H](O)[C@H]3O)[C@@H](O)[C@H](O)[C@H]2O)[C@@H]2C(CO)=CC[C@H]12 | -13.5% [at 25.6 µM] (inactive)
